Test results: PubChem BioAssay (NCI)
The panel holds about 83,000 compounds, 20% with a hit somewhere; the sample as a whole holds those more often.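 Treatment: one concentration, 48 hours, 96-well format. Scoring: percent growth, with anything below 10 considered active.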 Activity calls are given as the source filed them.

Columns and labels:
Assay in all cases: NCI-60 one-dose screen, 48 h (100 = growth as untreated, 0 = no growth, -100 = all killed)
Conditions in all cases: 10 µM unless noted
[1] = tested on: SR leukemia
[2] = tested on: RPMI-8226 leukemia
[3] = tested on: OVCAR-8 ovarian
[4] = tested on: OVCAR-5 ovarian
[5] = tested on: OVCAR-4 ovarian
[6] = tested on: SK-OV-3 ovarian
[7] = tested on: IGROV1 ovarian
[8] = tested on: OVCAR-3 ovarian
[9] = tested on: HS 578T breast
[10] = tested on: NCI/ADR-RES ovarian

Measured: growth

COc1cc2nc(-c3ccc(C(F)(F)F)cc3)cc(OCCN3CCCCC3)c2cc1OC
inactive: [1] 19.2% | [2] 42.3% | [3] 78.2% | [4] 58.4% | [5] 81.8% | [6] 83.7% | [7] 46.5% | [8] 89.7% | [9] 74.7% | [10] 63.1%

CCN1C(=O)/C(=C/C(=O)OC)S/C1=N\NC(=O)c1cc2ccc1/C=C\c1ccc(cc1)/C=C\2
inactive: [3] 92.6% | [4] 100% | [5] 89.6% | [6] 125% | [7] 88.4% | [8] 92.9% | [9] 99% | [10] 86.5%
active: [1] -13.4% | [2] -14.3%

Nc1c(C(=O)Nc2cccc3cnccc23)sc2nc3c(cc12)C(=O)CCC3
inactive: [1] 59.5% | [2] 88.9% | [3] 100% | [4] 107% | [5] 102% | [6] 96.5% | [7] 87.9% | [8] 93.4% | [9] 84.3% | [10] 102%

Cc1cccc(NC(=O)Nc2ccc(-c3ccc4c(c3)NC(=O)/C4=C\c3ccc[nH]3)cc2)c1
inactive: [1] 23.6% | [2] 91.4% | [3] 105% | [4] 96.3% | [5] 73.4% | [6] 90.5% | [7] 78% | [8] 103% | [9] 95.7% | [10] 93.8%

O=C(CCN1CCCC1)Nc1ccc2c(NCCCc3ccccc3)c3ccccc3nc2c1
active: [1] -22.3% | [2] -36.6% | [3] 9.97% | [5] -18.6% | [8] -70.7%
inactive: [4] 32.1% | [6] 13% | [7] 11.7% | [9] 27.4% | [10] 91.2%

COc1ccc(/C=C2\Oc3cc(OCCCCCN4CCCCC4)ccc3C2=O)cc1OC
inactive: [2] 76.1% | [3] 83.3% | [4] 95.9% | [5] 48.1% | [6] 104% | [7] 94.3% | [8] 82.8% | [9] 93.8% | [10] 84%
active: [1] -26.1%

COc1ccccc1NC(=O)C1CC(c2ccc(F)cc2)=NO1 (stereo not given)
inactive: [1] 101% | [2] 97.1% | [3] 98.1% | [4] 108% | [5] 102% | [6] 112% | [7] 105% | [8] 110% | [9] 94.1% | [10] 95.8%

O=C1c2cccc3c(-c4ccc5c(c4)ncn5C4CCCCC4)ccc(c23)C(=O)N1CCO
inactive: [1] 84.7% | [2] 66.3% | [3] 83.2% | [4] 110% | [5] 86% | [6] 109% | [7] 96.2% | [8] 88.9% | [9] 94.7% | [10] 89.1%

CC1=C(C(=O)/C=C/c2c[nH]c3ccccc23)C(c2ccccc2)NC(=S)N1 (stereo not given)
inactive: [1] 88.8% | [2] 101% | [3] 101% | [4] 96.7% | [5] 101% | [6] 95.4% | [7] 76.8% | [8] 98.5% | [9] 95.9% | [10] 97.1%

CN1[C@@H]2CC[C@H]1/C(=C\c1ccccc1)C(=O)/C2=C/c1ccccc1
inactive: [1] 19.2% | [2] 27% | [4] 98.4% | [5] 48.4% | [6] 79.1% | [7] 41.7% | [8] 14.4% | [9] 33.7% | [10] 10.7%
active: [3] -9.6%

COC(=O)C1=C(C(=O)ON)C2C=CC1(C(Cc1ccccc1)Nc1ccccc1)O2 (stereo not given)
active: [1] 4.9% | [8] -100%
inactive: [2] 11.8% | [3] 91.2% | [4] 105% | [5] 69% | [6] 104% | [7] 75.9% | [9] 108% | [10] 94.6%

Nc1nc(Nc2ccccc2SSc2ccccc2Nc2nc(N)nc(-c3cccs3)n2)nc(-c2ccsc2)n1
active: [10] 4.43%
inactive: [1] 31.3% | [2] 71.9% | [3] 76.9% | [4] 118% | [5] 70.4% | [6] 110% | [7] 58.9% | [8] 90.4% | [9] 93.3%

C[C@H]1[C@H](C)CC[C@]2(C(=O)NCC#CCN3CCN(C)CC3)CC[C@]3(C)C(=CC[C@@H]4[C@@]5(C)Cc6c([nH]c7ccccc67)C(C)(C)[C@@H]5CC[C@]43C)[C@H]12
inactive: [2] 67% | [3] 90.2% | [4] 94.4% | [5] 83.2% | [6] 86.9% | [7] 93.6% | [8] 82.6% | [9] 82.8% | [10] 82.8%
active: [1] 4.29%

CN[C@@H](C)C(=O)N[C@H]1CCS[C@H]2CC(C)(C)[C@@H](C(=O)N[C@H]3c4ccccc4C[C@H]3OCC#CC#CCO[C@@H]3Cc4ccccc4[C@@H]3NC(=O)[C@H]3N4C(=O)[C@@H](NC(=O)[C@H](C)NC)CCS[C@H]4CC3(C)C)N2C1=O
inactive: [1] 36.1% | [2] 71.2% | [3] 77.3% | [4] 109% | [7] 116% | [8] 86.2% | [9] 82.2% | [10] 109%
active: [5] -33.1% | [6] -71.6%

COc1cc2c(-c3cc4c(cc3CNCCc3ccc5c(c3)OCO5)OCO4)cccc2c(OC)c1O
inactive: [1] 27.8% | [2] 63.8% | [3] 79.9% | [4] 90.9% | [5] 88.4% | [6] 99.6% | [7] 61.6% | [8] 86.1% | [9] 86.8% | [10] 74.5%

COc1cc(NC(C)CCCNC(=O)CCC(=O)NCCCNCCCCCCCCCCNCCCNC(=O)CCC(=O)NCCCC(C)Nc2cc(OC)cc3cccnc23)c2ncccc2c1 (stereo not given)
active: [5] 4.17% [8 µM]
inactive: [1] 92% [8 µM] | [2] 52.9% [8 µM] | [3] 77.7% [8 µM] | [4] 79.3% [8 µM] | [6] 116% [8 µM] | [7] 57.9% [8 µM] | [8] 41.4% [8 µM] | [9] 64.5% [8 µM] | [10] 101% [8 µM]

O=C(Cn1c[n+](CC(=O)c2ccc([N+](=O)[O-])cc2)c2ccccc21)Nc1cccc2cccnc12
inactive: [1] 61.8% | [2] 10.2% | [3] 93.2% | [4] 93.9% | [5] 20.4% | [6] 109% | [7] 71.1% | [8] 38.6% | [9] 74.6% | [10] 102%

CCOC(=O)CSc1nc2ccccc2c(=O)n1Cc1ccc(S(N)(=O)=O)cc1
inactive: [1] 99.6% | [2] 98.2% | [3] 101% | [4] 97.5% | [5] 116% | [6] 107% | [7] 105% | [8] 112% | [9] 97.9% | [10] 104%

COc1cc2oc(-c3cccc(C(=O)Nc4ccc(Br)cc4)c3)cc(=O)c2c(OC)c1OC
inactive: [1] 18.4% | [3] 40.5% | [4] 61% | [5] 57.6% | [6] 69.4% | [7] 52.3% | [8] 76% | [9] 65.2% | [10] 45.7%
active: [2] 8.6%

N#C/C(=C\c1c(-c2ccccc2)[nH]c2ccccc12)C(=O)c1ccc(Cl)cc1
inactive: [1] 48.6% | [3] 46.6% | [4] 62.5% | [6] 53.3% | [7] 59%
active: [2] -9.73% | [5] -11.2% | [8] -33.2% | [9] 4.84% | [10] -2.46%

N#Cc1c(NC(=O)NCc2ccccc2)sc2c1CCCCC2
inactive: [1] 29.5% | [2] 14.8% | [3] 21.8% | [4] 43.5% | [5] 43% | [6] 25% | [7] 27.2% | [10] 17.2%
active: [8] -17.6% | [9] 9.89%

COc1ccc(C(=O)c2nc3ccccc3n2CC(=O)c2ccc(F)cc2)cc1
inactive: [1] 41.8% | [2] 81.8% | [3] 89.5% | [4] 82.5% | [5] 73.8% | [6] 116% | [7] 86.6% | [8] 84.1% | [9] 103% | [10] 58.3%

CNC(=O)c1cc(Cn2nc(C)c(NC(=O)Nc3ccc(Cl)c(C(F)(F)F)c3)c2C)ccn1
inactive: [1] 91.9% | [2] 94.9% | [3] 97% | [4] 99.7% | [5] 87.1% | [6] 95.2% | [7] 109% | [8] 109% | [9] 97.1% | [10] 98.8%
